Source: ChEMBL document CHEMBL3988442, “University of Dundee, Small-Polar-MMV Screening Library” (2021)

biological target: AMP-activated protein kinase, AMPK (Homo sapiens) (UniProt P54646+O43741+P54619+Q9UGJ0+Q9Y478+Q13131+Q9UGI9); experiment: AMP-dependent Kinase enzyme assay. An in vitro enzyme assay that detects ADP turnover that is directly proportional to AMPK activity. This uses naive AMPK that is activated during the assay with MK-8722; type: functional; design: scale not given: direction of the effect not stated beside the values; conditions: 30 µM

Row | Compound | Percent Effect [%]
1 | Cn1ccnc1CN1CCN(Cc2cc(-c3ccccc3)no2)CC1 | -2.31
2 | COc1cccc(CN2C[C@H]3CC[C@H]2C3)c1OCCN1CCOCC1 | -4.89
3 | CCN(CC)C1CCN(c2ncnc3c2CCN(C(=O)C2CC2)C3)C1 (centres undefined) | -3.94
4 | COc1ccccc1OCc1nc2cc3c(cc2c(=O)o1)OCCCO3 | -8.93
5 | CC(CC(=O)c1ccco1)NC(=O)c1ccccn1 (centres undefined) | -8.76
6 | COc1cc(NC2CCCN(c3ncccn3)C2)cc(OC)c1 (centres undefined) | -64.1
7 | Cc1n[nH]c(C)c1CCNC(=O)Nc1ccc2c(c1)COC2 | 11.6
8 | Fc1ccccc1CN1CCC[C@@H](Cn2nnc(-c3cccs3)n2)C1 | 5.25
9 | COc1ccc(S(=O)(=O)Nc2cccnc2-n2cncn2)cc1C | -0.234
10 | O=C(NCc1ccc(N2CCSCC2)cc1)NCc1cc[nH]n1 | -0.457
11 | COc1cc(N2CCN(Cc3ccc(C)o3)C(CCO)C2)nc(N)n1 (centres undefined) | 0.197
12 | CC(C(=O)NC1(C#N)CCCCC1)N1CCc2c(ncn2C2CC2)C1 (centres undefined) | -1.93
13 | CCN(CCNS(=O)(=O)C1CCOCC1)C(=O)OC(C)(C)C | 1.64
14 | COc1cc(CN2CC[C@@H](N3CCCCCC3)[C@H](O)C2)cc(Cl)c1OC | 13.6
15 | COCC(NC(=O)c1cn2ccsc2n1)c1ccnn1C (centres undefined) | -19.1
16 | O=C(NCCNCc1cccc2c1OCCCO2)C1CCCC1 | -0.551
17 | C=C(C)COc1cccc(CNCCc2nc(N)cc(O)n2)c1 | 3.76
18 | NCCc1cc(N2CCOCC2)nc(NC2CC2)n1 | 3.97
19 | CC(C)n1nccc1CN1Cc2nccn2CC1c1ccccc1 (centres undefined) | -2.65
20 | CC(C)Oc1ccccc1CNC(=O)N(C)C(C)CS(C)(=O)=O (centres undefined) | 9.72

Row | Compound | Percent Effect [%]
21 | Cc1cc(C)cc(OCCN(C)C2CCOC2=O)c1 (centres undefined) | -0.216
22 | Cc1ccc(C(=O)NCCC2CCN(C)CC2)cc1N(C)S(C)(=O)=O | -4.15
23 | O=C(CC1CCCC1)NCCS(=O)(=O)N1CCN(c2ccccc2)CC1 | -7.22
24 | Cc1ccc(OCCn2cnc3oc(C)c(C(=O)O)c3c2=O)cc1 | 15.5
25 | CCNC(=O)c1ccnc(N2CCCC(COc3ccccc3C)C2)c1 (centres undefined) | -0.143
26 | CN1CCOC(CNCC(=O)NCCc2ccc3c(c2)OCCO3)C1 (centres undefined) | -5.82
27 | Cn1ccnc1-c1nc(N2CCCCC2)ncc1-c1ccccc1F | 9.62
28 | CCN1CCN(c2ccccc2NC(=O)NCc2ccon2)CC1 | 2.14
29 | Cc1cc(=O)[nH]c(=O)n1Cc1ccccc1 | 1.77
30 | O=C(NCc1nnc2n1CCC2)c1cn(-c2ccccc2Br)nn1 | 12
31 | CN(CCCOc1ccccc1Cl)C(=O)CN1CCCCCC1=O | 9.36
32 | COC(=O)C1CCN(C(=O)Cn2ccc(-c3ccsc3)n2)CC1 | -3.29
33 | O=C(CCn1cccn1)N1CCC(c2nnc(-c3ccsc3)o2)CC1 | 4.17
34 | Cn1cc(CC(=O)N2CCCC(c3cc(C(F)(F)F)[nH]n3)C2)cn1 (centres undefined) | -6.59
35 | COc1cnc(N2CC(N3CCOCC3)C2)nc1-c1ccnn1C | -7.62
36 | O=C(NCC1CCOC1)c1cc(-c2ccc(F)cc2)[nH]n1 (centres undefined) | -0.741
37 | Cc1noc(CN(C)c2ccccc2)n1 | 5.44
38 | CCCC(=O)Nc1cccc([C@H]2C[C@@H](NC(C)=O)CCO2)c1 | 13.7
39 | Cc1cc(-c2cnc(N3CCCC3)nc2C(C)C)on1 | 16.6
